This passage reports INHIBITION results from ChEMBL document CHEMBL4513216, “Probing the Open Global Health Chemical Diversity Library for Multistage-Active Starting Points for Next-Generation Antimalarials” (ACS Infect Dis, 2020).

The whole screen tested about 68,000 compounds, of which about 2,700 (4%) showed an effect of 50% or more. Shown is part of a subset that was picked to be rich in strong results.

The assay relates to Plasmodium berghei. Nature of the assay: Screen against P. berghei liver stage (PbLuc), transformed with Luciferase, at 2uM. The class given is functional, HepG2. The settings on record: tested at 2 uM.
Turning to `CC(=O)N[C@@H]1CN(C2CCN(c3ccccc3F)CC2)C[C@H]1C(C)C`, the INHIBITION came out at 7.67%. The figure for `CCNC(=O)N(C)C(c1cccnc1)C(C)C` (stereo unspecified) is 42.2%; for `Cc1ccc2c(c1)C1(CCNCC1)CN2C(=O)CN(C)C` it is 15.58%; for `Cc1ccc(CN2CCC[C@@H]3CN(C(=O)c4ccco4)C[C@@H]32)o1` it is 50.17%. The figure for `CCn1ncc(C(=O)NCCc2nc(-c3ccc(C)cc3)n[nH]2)c1C` is -0.21%.

Take `Cc1cccc(C2CC(=O)Nc3c2c(=O)[nH]n3C(C)C)c1` (stereo unspecified): the INHIBITION turned out to be -36.73%.

For `Cc1cc(C(=O)N2CCCC(O)(CN3CCCC3)C2)ccc1Cl` (stereo unspecified), the INHIBITION was found to be 19.36%. Consider `Cc1cc(C)cc(OCC(=O)NC2CCN(S(C)(=O)=O)CC2)c1`, for which the INHIBITION is on record as -50.23%. The figure for `Clc1cnccc1N1CCCC2(CCCOC2)C1` (stereo unspecified) is 48.73%; for `CCC(O)CN1CCN(C(=O)c2ccn(-c3cccc(F)c3)n2)CC1` (stereo unspecified) it is 52.3%.

In the case of `Cc1noc(CCCC(=O)Nc2cc(C(F)(F)F)c[nH]c2=O)n1`, the INHIBITION is -30.49%. On to `Cc1cccc(C(=O)Nc2ccc(OC3CCN(C)CC3)cc2)c1`, for which the INHIBITION is on record as 11.63%. In the case of `Cc1ccsc1C(O)CNC(=O)Cc1ccc(F)cc1` (stereo unspecified), the INHIBITION is 33.35%. The figure for `COc1cc(C(=O)N(C)Cc2nccn2CC(F)(F)F)ccc1C` is -5.68%; for `Cc1nn(C)c(N(C)C)c1CNCCC(=O)NC1CCCCC1` it is 68.24%. In the case of `CC(=O)c1cccc(NC(=O)Cn2nc(-c3cccs3)oc2=O)c1`, the INHIBITION was found to be 51.94%. Then `N#CCCN(C(=O)CN1CCCC1c1ccsc1)c1ccccc1` (stereo unspecified), with -37.2%; and `CCc1nnc(CN(CC)C(=O)C2CC(=O)N(C(C)(C)C)C2)o1` (stereo unspecified), with 50.86%; and `CNS(=O)(=O)c1ccc(CN2CCN3CCNC(=O)C3C2)cc1` (stereo unspecified), with -43.5%. The figure for `Cc1ccc(CN2CCC3(CC2)CC(c2cccnc2)CO3)s1` (stereo unspecified) is 23.79%. Consider `CNC(=O)Cc1ccc(NC(=O)NCc2nc(C)sc2C)cc1`, for which the INHIBITION stood at 45.82%.

For the compound `CCc1nnsc1C(=O)NC1CCN(c2ccccn2)CC1`, the INHIBITION was 11.97%. Then `N#Cc1ccc(C(=O)N2CC[C@H]3[C@@H]2CCC(=O)N3c2cccnc2)cc1`, with -11.44%.

For `CO[C@@H]1CCN(S(=O)(=O)c2cccs2)[C@H]1Cc1cccnc1`, the INHIBITION was 30.39%. Then `CN(CCc1ccccn1)C(=O)c1cn2c(n1)CNCC2`, with 25.55%.

Take `CC(C)c1noc(CCCC(=O)N2CCN(Cc3cccnc3)CC2)n1`: the INHIBITION amounted to 26.06%. The figure for `CS(=O)(=O)N1C[C@H]2CC[C@@H](C1)N(Cc1ccc3nsnc3c1)C2` is 6.3%. The figure for `CC(C)NC(=O)[C@@H]1CC[C@@H]2[C@@H](CCN2Cc2cn(C)c3ccccc23)O1` is 29.43%; for `CC(=O)Nc1nc(C(=O)N2CCCC(n3nc(C)nc3C)C2)cs1` (stereo unspecified) it is 9.17%. Then `Cc1ccc(N2CCCC(N(C)Cc3cc(C)on3)C2)nn1` (stereo unspecified), with -1.21%.

For the compound `Cc1cccc(N(CCC(N)=O)CC(=O)NC2CCCC2)c1`, the INHIBITION is listed as -22.8%. For `COCCN1CCC(CNC(=O)C2(c3ccc(Br)cc3)CCCC2)C1` (stereo unspecified), the INHIBITION stood at 66.2%. The figure for `FC(F)(F)Oc1ccc(-c2c[nH]c([C@@H]3COCCN3)n2)cc1` is 12.28%. The figure for `COCC(=O)N1CCC(c2cc(-c3ccc(OC)cc3)n[nH]2)C1` (stereo unspecified) is -0.64%. As for `CCN(Cc1c(F)cccc1Cl)c1cc(C2CCNCC2)nc(C)n1`, the INHIBITION was 23.76%. Then `CC(C)Oc1ncnc2c1CCN(Cc1ccc(F)cc1)CC2`, with 1.08%; and `Cc1ccc(OCC2CCCN(CC3CCOCC3)C2)cc1` (stereo unspecified), with 60.13%; and `Cc1cc(CNC2CCCN(Cc3noc(C4CC4)n3)C2)on1` (stereo unspecified), with 7.01%. Consider `Cc1csc(N(C)C(=O)C2CC(=O)N(c3ccccc3Cl)C2)n1` (stereo unspecified), for which the INHIBITION is -29.95%. Regarding `Cc1ccccc1[C@@H]1CN(Cc2c(C)noc2C)C[C@H]1C(=O)O`, the INHIBITION was found to be -18.65%. In the case of `CCc1noc(C)c1-c1nc(Cc2cccs2)nn1C1CCN(C)CC1`, the INHIBITION is 64.9%.

As for `CCn1cnnc1C1CCN(C(=O)c2ccoc2C)CC1`, the INHIBITION is 70.27%. The figure for `CCOc1cccc(NC(=O)c2cnc(C)cn2)n1` is 29.97%.

On to `CN(C)C(=O)CCS(=O)(=O)Cc1cc(Cl)c2c(c1)OCCO2`, for which the INHIBITION was 48.21%.

Take `Cc1nnsc1C(=O)N1CC[C@H](c2ccccc2)[C@@H]2[C@H]1CCCCN2C`: the INHIBITION is recorded as 22.81%. The figure for `CC(C)(C)c1cc(C[C@H]2CNCC[C@H]2CC(=O)N2CCCCC2)no1` is -13.88%; for `CSc1ccc(NCC(=O)NCC2CC2)cc1F` it is 55.66%; for `CC(C)CN1CCN(S(=O)(=O)c2cn(C)cn2)[C@H]2CS(=O)(=O)C[C@H]21` it is 15.74%. The figure for `CN(C)Cc1cnc2n1CCN(C(=O)NC1CCCC1)CC2` is 16.03%; for `CCCC(=O)Nc1ccc2c(c1)C1(CCOCC1)CN2CCOC` it is 39.44%; for `CN1CCCC[C@@H]2[C@H]1[C@@H](c1ccccc1)CCN2C(=O)c1ccccc1` it is -60.34%.

As to `CN1CCC2(C=C(C(=O)N(C)C)c3ccccc32)CC1`, the INHIBITION was determined as -10.89%. The figure for `CNc1ccc(C)cc1C(=O)N1CCCC2(CCNC2)C1` (stereo unspecified) is 8.3%; for `CC(C)NC(=O)N1CCCC2(CCCCN2)C1` (stereo unspecified) it is 21.75%; for `Cn1cccc1C(=O)N1CCN(CC2CC2)c2ncccc2C1` it is 8.13%.

Consider `Cc1ccc(-c2nc(CN3CCn4c(nnc4C4CC4)C3)cs2)o1`, for which the INHIBITION was -110.74%.

For `O=C(Nc1cc(CCC2CCN(CCO)CC2)ccn1)c1ccccn1`, the INHIBITION is on record as 35.19%. In the case of `COCCN1CCCC2(CCN(c3ncnc(C)c3C)C2)C1=O` (stereo unspecified), the INHIBITION is recorded as 24.05%. Then `COc1ccc(OCCN(C)Cc2nc3c(cnn3C)c(=O)[nH]2)cc1`, with 72.31%.

For the compound `CCC(=O)Nc1cccc(C(=O)NCCC2=CSC3=NCCCN23)c1`, the INHIBITION is listed as -17.86%.

For `COc1ccccc1OC1(C(=O)O)CCN(c2ncnc(C)c2C)CC1`, the INHIBITION is 60.13%. The figure for `CN(C)S(=O)(=O)N1C[C@H]2CC[C@@H](C1)N(Cc1ccc3nsnc3c1)C2` is 22.22%; for `O=C(c1ccncc1F)N1CCc2onc(COc3cccnc3)c2C1` it is 54.89%.

As for `c1cncc(COCC2CNCc3nccn3C2)c1` (stereo unspecified), the INHIBITION is listed as 38.49%. For `CCS(=O)(=O)N1Cc2ncn(CC3CC3)c2C(COC)C1` (stereo unspecified), the INHIBITION is reported as 26.19%. Then `O=C(CN1CCCc2sccc2C1=O)NC1CCc2nccn2C1` (stereo unspecified), with -4.89%.
